# Data published in PubChem BioAssay (NCATS).
# Records with an inconclusive call do not appear. The source made the active and inactive calls. The call rests on the fitted dose curve; in most records, active means well fitted curve in the direction sought with a large enough effect; inconclusive means small, poorly fitted or top-dose-only effect, or another doubt; inactive means no such curve, though single readings can be large; an effect the other way counts as inactive or inconclusive.
# Legend:
# [1] = Quantitative High-Throughput drug screen in 47 multiple myeloma cell lines against the NCATS MIPE library collection: H1112_PLB cell viability assay (AID 1918967; further: nearly all actives have a fitted effect of over 30% in size; further: potency means the concentration at half of the fitted maximal effect)
# Method in brief: (§1)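 Inhibition of cell viability is measured here. Each line was plated at 500 cells per well, treated with MIPE 4.0 drugs, kept 48 hours at 37C, then assayed for ATP content by CellTiter-Glo luminescence.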
# [2] = Quantitative High-Throughput drug screen in 47 multiple myeloma cell lines against the NCATS MIPE library collection: Karpas25_ECACC cell viability assay (AID 1918968; further: nearly all actives have a fitted effect of over 35% in size; further: potency means the concentration at half of the fitted maximal effect)
# Method in brief: as §1
# [3] = Quantitative High-Throughput drug screen in 47 multiple myeloma cell lines against the NCATS MIPE library collection: KMS12PE_JCRB cell viability assay (AID 1918972); further: nearly all actives have a fitted effect of over 30% in size; further: potency means the concentration at half of the fitted maximal effect
# Method in brief: as §1
# [4] = Quantitative High-Throughput drug screen in 47 multiple myeloma cell lines against the NCATS MIPE library collection: KMS26_JCRB cell viability assay (AID 1918975); further: nearly all actives have a fitted effect of over 45% in size; further: potency means the concentration at half of the fitted maximal effect
# Method in brief: (§2)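 Approved and investigational drugs from MIPE 4.0 were added by pin tool to 500 cells per well. After 48 hours at 37C, ATP-based CellTiter-Glo luminescence indicated remaining viability.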
# [5] = Quantitative High-Throughput drug screen in 47 multiple myeloma cell lines against the NCATS MIPE library collection: OCIMY1_PLB cell viability assay (AID 1918979); further: nearly all actives have a fitted effect of over 35% in size; further: potency means the concentration at half of the fitted maximal effect
# Method in brief: (§3)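 ATP-based luminescence (CellTiter-Glo, 5 min RT incubation) quantified surviving cells following two days' treatment with MIPE 4.0 agents at 37 °C, 5% CO2.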
# [6] = Quantitative High-Throughput drug screen in 47 multiple myeloma cell lines against the NCATS MIPE library collection: MM1R_ATCC cell viability assay (AID 1918981); further: nearly all actives have a fitted effect of over 35% in size; further: potency means the concentration at half of the fitted maximal effect
# Method in brief: as §3
# [7] = Quantitative High-Throughput drug screen in 47 multiple myeloma cell lines against the NCATS MIPE library collection: KMS28PE_JCRB cell viability assay (AID 1918983); further: nearly all actives have a fitted effect of over 35% in size; further: potency means the concentration at half of the fitted maximal effect
# Method in brief: as §3
# [8] = Quantitative High-Throughput drug screen in 47 multiple myeloma cell lines against the NCATS MIPE library collection: L363_DSMZ cell viability assay (AID 1918984); details: L363 myeloma viability, CellTiter-Glo ATP luminescence, 48 h; viability (% of control): at 45.8 µM (top of the series); further: nearly all actives have a fitted effect of over 40% in size; further: potency means the concentration at half of the fitted maximal effect
# Method in brief: as §3
# [9] = Quantitative High-Throughput drug screen in 47 multiple myeloma cell lines against the NCATS MIPE library collection: KMS27_JCRB cell viability assay (AID 1918970); details: KMS27 myeloma cells, CellTiter-Glo ATP viability, 48 h; viability (% of DMSO): at 45.8 µM (top of the series); further: nearly all actives have a fitted effect of over 30% in size
# Method in brief: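 CellTiter-Glo luminescence after 48 h drug exposure at 37 °C; 500 cells/well, 1536-well format, pin-tool compound addition; DMSO = 100%, media-only = 0% viability.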
# [10] = Quantitative High-Throughput drug screen in 47 multiple myeloma cell lines against the NCATS MIPE library collection: KMS12BM_JCRB cell viability assay (AID 1918971); further: nearly all actives have a fitted effect of over 35% in size; further: potency means the concentration at half of the fitted maximal effect
# Method in brief: as §2
# [11] = Quantitative High-Throughput drug screen in 47 multiple myeloma cell lines against the NCATS MIPE library collection: MM1S_ATCC cell viability assay (AID 1918980); further: nearly all actives have a fitted effect of over 45% in size; further: potency means the concentration at half of the fitted maximal effect
# Method in brief: as §3
# [12] = Quantitative High-Throughput drug screen in 47 multiple myeloma cell lines against the NCATS MIPE library collection: LP1_DSMZ cell viability assay (AID 1918982); further: nearly all actives have a fitted effect of over 35% in size; further: potency means the concentration at half of the fitted maximal effect
# Method in brief: as §3
# [13] = Quantitative High-Throughput drug screen in 47 multiple myeloma cell lines against the NCATS MIPE library collection: KMS34_JCRB cell viability assay (AID 1918985); further: nearly all actives have a fitted effect of over 40% in size; further: potency means the concentration at half of the fitted maximal effect
# Method in brief: as §3
# [14] = Quantitative High-Throughput drug screen in 47 multiple myeloma cell lines against the NCATS MIPE library collection: JJN3_DSMZ cell viability assay (AID 1918966; further: potency means the concentration at half of the fitted maximal effect; nearly all actives have a fitted effect of over 50% in size)
# Method in brief: as §1
# [15] = Quantitative High-Throughput drug screen in 47 multiple myeloma cell lines against the NCATS MIPE library collection: MMM1_PLB cell viability assay (AID 1918976)
# Method in brief: as §3
# [16] = Quantitative High-Throughput drug screen in 47 multiple myeloma cell lines against the NCATS MIPE library collection: NCIH929_DSMZ cell viability assay (AID 1918978); further: nearly all actives have a fitted effect of over 35% in size; further: potency means the concentration at half of the fitted maximal effect
# Method in brief: as §3
# [17] = Quantitative High-Throughput drug screen in 47 multiple myeloma cell lines against the NCATS MIPE library collection: KMS20_JCRB cell viability assay (AID 1918973); further: nearly all actives have a fitted effect of over 45% in size
# Method in brief: as §1
# [18] = Quantitative High-Throughput drug screen in 47 multiple myeloma cell lines against the NCATS MIPE library collection: MOLP8_DSMZ cell viability assay (AID 1918977); further: nearly all actives have a fitted effect of over 45% in size
# Method in brief: as §3
SMILES,Potency [1],Potency [2],Potency [3],Potency [4],Potency [5],Potency [6],Potency [7],Potency [8],Potency [9],Potency [10],Potency [11],Potency [12],Potency [13],Potency [14],Potency [15],Potency [16],Potency [17],Potency [18]
O=C1NC(=O)C(c2cnc3ccccn23)=C1c1cn2c3c(cccc13)CN(C(=O)N1CCOCC1)CC2,1.48 µM (active),0.001 µM (active),0.001 µM (active),0.0235 µM (active),inactive,3.32 µM (active),inactive,0.0093 µM (active),,,,,,,,,,
CN[C@H]1[C@@H](O[C@@H]2[C@H](O[C@@H]3[C@@H](O)[C@@H](O)[C@@H](N=C(N)N)[C@@H](O)[C@@H]3N=C(N)N)O[C@H](C)[C@@]2(O)C=O)O[C@@H](CO)[C@@H](O)[C@H]1O,inactive,inactive,inactive,inactive,,,inactive,0.0053 µM (active),inactive,inactive,inactive,inactive,inactive,,,,,
CC(C)(C)c1[nH]cnc1C=c1[nH]c(=O)c(=Cc2ccccc2)[nH]c1=O,,,,0.0241 µM (active),,,,,,,,,,0.0481 µM (active),15.2 µM (active),0.0215 µM (active),,
C[C@@H]1[C@H](C)CC[C@]2(C(=O)O)CC[C@]3(C)C(=CC[C@@H]4[C@@]5(C)CC[C@H](O)C(C)(C)[C@H]5CC[C@]43C)[C@@H]12,inactive,inactive,,19.1 µM (active),54 µM (active),21.5 µM (active),38.2 µM (active),inactive,,19.1 µM (active),inactive,48.1 µM (active),34 µM (active),,21.5 µM (active),inactive,inactive,
COc1cccc(OC)c1-c1cc(C(=O)NC2(C(=O)O)C3CC4CC(C3)CC2C4)nn1-c1ccnc2cc(Cl)ccc12 (centres undefined),inactive,inactive,inactive,inactive,,inactive,inactive,,,,16.6 µM (active),inactive,,,14.8 µM (active),inactive,inactive,inactive
Fc1ccc(CNc2ncnc3ccc(F)cc23)cc1,13.2 µM (active),3.72 µM (active),4.69 µM (active),inactive,,10.5 µM (active),11.8 µM (active),5.26 µM (active),,3.72 µM (active),14.8 µM (active),2.64 µM (active),,,4.18 µM (active),16.6 µM (active),,
CC1CCN(c2cc(N3CCN(C)CC3)ccc2NC(=O)c2cc(C#N)c[nH]2)CC1,inactive,inactive,,,,20.9 µM (active),23.5 µM (active),,inactive,,,,20.9 µM (active),,23.5 µM (active),inactive,,
